Here are results for 40 compounds from PubChem BioAssay (EPA / NIEHS).

What is called AC50 is the concentration giving half of the maximal activity seen.

The source made the active and inactive calls. The calls were made as follows: active = hit-call score of the fitted dose curve at least 0.9, where 1 is the maximum; inactive = score below 0.9.

This test in a line: ATG_NF_kB_CIS: Attagene CIS-FACTORIAL HepG2 Assay for human Nuclear Factor Kappa B (NF-kB) (AID 2282991). Particulars: HepG2 Attagene cis-factorial NF-kB reporter mRNA; actives raise or lower the signal. How it is done: ATG_CIS is a cell-based, multiplexed-readout assay that uses HepG2, a human liver cell line, with measurements taken at 24 hours after chemical dosing in a 24-well plate.ATG_NF_kB_CIS is one of 52 assay component(s) measured or calculated from the ATG_CIS assay. It is designed to make measurements of mRNA induction, a form of inducible reporter, as detected with fluorescence intensity signals by Reverse transcription polymerase chain reaction (RT-PCR) and Capillary electrophoresis technology.Data from the assay component ATG_NF_kB_CIS was analyzed into 1 assay endpoint. This assay endpoint, ATG_NF_kB_CIS, was analyzed with bidirectional fitting relative to DMSO as the negative control and baseline of activity. Using a type of inducible reporter, measures of mRNA for gain or loss-of-signal activity can be used to understand the reporter gene at the transcription factor-level as they relate to the gene NFKB1. Furthermore, this assay endpoint can be referred to as a primary readout, because this assay has produced multiple assay endpoints where this one serves a reporter gene function. To generalize the intended target to other relatable targets, this assay endpoint is annotated to the dna binding intended target family, where the subfamily is NF-kappa B.
Human liver HepG2 cells are transiently transfected with multiple reporter transcription units (MRTUs) in 6-well plates using FuGene 6 reagent (Roche; 3 ml FuGene/1 mg DNA). The MRTU constructs are regulated by a cis-regulating element (promoter). […] A major difference between the CIS and TRANS system is that in CIS activities of endogenous TFs are measured, whereas the TRANS assay evaluates changes in activities of exogenous, chimeric NR-Gal4 proteins. […] At the end of 24 hour incubation, total RNA was isolated using TriZol reagent (Invitrogen). The isolated RNA is then reverse-transcribed using oligo(dT) primer and Mo-MLV reverse transcriptase (Invitrogen) with DNAse I (Ambion) treatment for 30 min. The one-tenth of the produced cDNA was amplified by PCR using Taq DNA polymerase (Invitrogen) and two reporter sequence-specific primers. The PCR products were fluorescently labeled by primer extension with 6-arboxyfluorescein (6-FAM) 5'-labeled reporter sequence-specific primer (2 min at 95 C, 20 s at 68 C and 10 min at 72 C) and these products were digested with 5U of HpaI (New England Biolabs) for 2h at 37 C. The fragments were purified using Qiaquick PCR columns (Qiagen), analyzed on an ABI 3130xL genetic analyzer (Applied Biosystems) with peak positions identified by using a set of X-rhodamine (ROX)-labeled MapMarker1000 molecular weight standards (BioVentures). The raw capillary electrophoresis data was processed using Attagraph software (Attagene).
`C1=CCCC=CCCC=CCC1`: the compound was classed as inactive.
Turning to `CC(C)=CCCC(C)CCO` (stereo not given), the compound was classed as inactive.
Consider `CNCc1ccc(NC(=O)c2c[nH]c3c2C(=O)CCC3)cc1`, for which the compound was classed as inactive.
Consider `C1N2CN3CN1CN(C2)C3`, for which the result was inactive.
Turning to `CC[C@H]1CC[C@H](NCc2cc3c(cc2OC)[C@H]2C[C@H]2C(=O)N3C)[C@H](c2ccccc2)N1`, the AC50 was 45.2 µM (active).
For the compound `CCc1cc(SCc2sc(-c3ccc(C(F)(F)F)cc3)nc2CN2CCN(c3ccc(OC)cc3)CC2)ccc1OCC(=O)O`, the AC50 was 20.2 µM (active).
`O=c1n(CC2CO2)c(=O)n(CC2CO2)c(=O)n1CC1CO1` (stereo not given): the concentration at half-maximal activity (AC50) was 31.7 µM (active).
Regarding `COC(=O)c1c(Cl)c(Cl)c(C(=O)OC)c(Cl)c1Cl`, the compound was classed as inactive.
For the compound `Nc1cccc(N)c1`, the result was inactive.
Same read-out and setting: for `COc1cccc(-c2ccc(/C=C\CN3CCCCCC3)cc2Cl)c1` the value was “inactive”.
Regarding `O=C1CCCCCN1`, the compound was classed as inactive.
On to `CC(O)CN(CCN(CC(C)O)CC(C)O)CC(C)O` (stereo not given), for which the compound was classed as inactive.
For `CC[C@H]1OC(=O)[C@H](C)[C@@H](O[C@H]2C[C@@](C)(OC)[C@@H](O)[C@H](C)O2)[C@H](C)[C@@H](O[C@@H]2O[C@H](C)C[C@H](N(C)C)[C@H]2O)[C@](C)(O)C[C@@H](C)C(=O)[C@H](C)[C@@H](O)[C@]1(C)O`, the compound was called inactive.
In the case of `O=c1[nH]c2ccc(S(=O)CCN3CCC(Cc4ccc(F)cc4)CC3)cc2o1` (stereo not given), the half-maximal activity concentration (AC50) is 76.2 µM (active).
Consider `Cc1ccc(O)cc1`, for which the call was inactive.
Regarding `O=P(OC(CCl)CCl)(OC(CCl)CCl)OC(CCl)CCl`, the compound was classed as inactive.
Still for that read-out and setting: for `O=C(NS(=O)(=O)/C=C/c1ccccc1)c1ccc(F)cc1Cl` the value was “inactive”.
Same read-out and setting: for `Cn1cnc([N+](=O)[O-])c1Sc1ncnc2nc[nH]c12` the value was “inactive”.
On to `COc1ccc(/C=C/S(=O)(=O)NC(=O)c2ccc(C)cc2Cl)cc1`, for which the compound was classed as inactive.
In the case of `Nc1ccc(Nc2ccccc2)cc1`, the result was inactive.
For the compound `CC(C)CCO`, the call was inactive.
The same measure, in the same setting: in the case of `CC(C)(O)c1coc(S(=O)(=O)NC(=O)Nc2c3c(cc4c2CCC4)CCC3)c1` it was “inactive”.
Take `CCn1nc(Cc2ccccc2)cc1C1CCN(C[C@H]2C[C@H](N(C)[C@@H](C(=O)O)C(C)C)C[C@@H]2c2cccc(F)c2)CC1`: the AC50 was 38.2 µM (active).
As for `CCOC(=O)CC(CC(=O)OCC)(OC(C)=O)C(=O)OCC`, the compound was classed as inactive.
Turning to `O=C(CCCCCCCCc1cccnc1)N1CCC(C=C(c2ccccc2)c2ccccc2)CC1`, the compound was classed as inactive.
`COc1ccc(-n2nc(C(F)F)cc2-c2ccc(S(C)=O)cc2)cc1` (stereo not given): the result was inactive.
In the case of `CCOCCOCCOCCO`, the result was inactive.
On the same count and under the same terms, in the case of `COCCOCCOCCOC` it was “inactive”.
Regarding `O=C(O)c1cc(N=Nc2ccc(S(=O)(=O)Nc3ccccn3)cc2)ccc1O`, the outcome was inactive.
For `CCOC(=O)COc1ccc2c(c1)CC(NCC(O)c1cccc(Cl)c1)CC2` (stereo not given), the result was inactive.
On to `Cc1c(-c2cccnc2)c2ccccc2n1CCCCC(=O)O`, for which the AC50 is 100 µM (active).
For the compound `O=C(O)c1cccc(N(Cc2cccnc2)c2ccc(OC(F)F)c(OC(F)F)c2)c1`, the AC50 was 27.7 µM (active).
Same read-out and setting: for `CCCN(C1CCN(C(=O)C2CCNCC2)CC1)[C@@H]1CCc2ccc(OC)cc2C1` the value was 186 µM (active).
Turning to `CC(C)c1cccc(C(C)C)c1N1C(=O)c2ccc(O)cc2C1=O`, the call was inactive.
As to `CCN(C(=O)c1cc(C)cc(OC[C@H](C)Nc2ccncc2)c1)C(C)C`, the compound was called inactive.
Take `NC(=O)NO`: the compound was called inactive.
On to `O=C1CCC(N2C(=O)c3ccccc3C2=O)C(=O)N1` (stereo not given), for which the result was inactive.
Regarding `CN(C)c1ccc(Cc2ccc(N(C)C)cc2)cc1`, the concentration at half-maximal activity (AC50) was 37.9 µM (active).
`O=C(O)c1cccc(Oc2ccccc2)c1`: the outcome was inactive.
`O=C(OC[C@H]1O[C@@H](OC(=O)c2cc(O)c(O)c(OC(=O)c3cc(O)c(O)c(O)c3)c2)[C@H](OC(=O)c2cc(O)c(O)c(OC(=O)c3cc(O)c(O)c(O)c3)c2)[C@@H](OC(=O)c2cc(O)c(O)c(OC(=O)c3cc(O)c(O)c(O)c3)c2)[C@@H]1OC(=O)c1cc(O)c(O)c(OC(=O)c2cc(O)c(O)c(O)c2)c1)c1cc(O)c(O)c(OC(=O)c2cc(O)c(O)c(O)c2)c1`: the call was inactive.
